HEK293 tox = HEK 293 cell cytotoxicity | HEK 293 viability, ATP luminescence (CellTiter-Glo), 48-72 h | Potency, µM (doses to about 115 µM), for inactives: at the highest dose activity change, negative = cytotoxicity, hits mostly inhibitors | 94,000 tested, 6.6% active; also: nearly all actives have a fitted effect of over 60% in size
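qHTS cytotoxicity; HEK 293, 250 cells/well; compound pinned; 48 or 72 hr, 37 degree Celsius, 5% CO2, 95% humidity; CellTiter-Glo, 10 min RT; luminescence (ATP).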
hNpr1 antagonist = human Npr1 receptor antagonism; P16066; HEK293 hNpr1 GloSensor cGMP, ANP-stimulated luminescence; Potency, µM (highest dose often 46.3 µM), inactives show at the top dose activity change, negative = inhibition, hits mostly inhibitors; 76,000 tested, 1.6% active; AID 1347048; calls by dose curve; also: nearly all actives have a fitted effect of over 60% in size
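Compound pre-incubated 30 min at room temperature on GloSensor-loaded HEK293 cells stably carrying hNpr1 and the pGS-40F cGMP biosensor. Stimulation uses hNppA at 0.1 nM final; luminescence is taken at baseline and 20 min post-agonist.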
FLuc inh = inhibitors of firefly (Photinus pyralis) luciferase; P08659; purified P. pyralis luciferase, luminescence, biochemical; Potency, µM (top dose mostly 115 µM), most hits filed as inhibitors; 76,000 tested, 2.5% active; AID 1347043; also: nearly all actives have a fitted effect of over 65% in size
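Purified 10nM P. pyralis luciferase with 10uM D-luciferin and 10uM ATP in 50mM Tris acetate pH 7.5, 10mM Mg acetate, 0.01% Tween-20, 0.05% BSA. qHTS titration; luminescence read by CCD imager.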
NIH3T3 tox = kills NIH 3T3 cells | NIH 3T3 viability, CellTiter-Glo ATP luminescence, 48-72 h | Potency, µM (series often up to 96.7 µM), for the others: at the highest dose activity change, negative = cytotoxicity, most hits filed as inhibitors | 94,000 tested, 4.3% active; also: nearly all actives have a fitted effect of over 55% in size
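ATP-dependent luminescence (CellTiter-Glo) served as the viability signal for NIH 3T3 cells treated with compound for 48 or 72 hr at 37 °C.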
GPT2 inhibitor = GPT2 alanine aminotransferase inhibition. Recombinant GPT2, coupled pyruvate oxidase/HRP Amplex Red fluorescence. Potency, µM (highest dose often 57.7 µM), for inactives: at the highest dose activity change, negative = inhibition, actives largely listed as inhibitors. 100,000 tested, 0.25% active; also: nearly all actives have a fitted effect of over 60% in size
Target sequence (Q8TD30 whole entry, looked up): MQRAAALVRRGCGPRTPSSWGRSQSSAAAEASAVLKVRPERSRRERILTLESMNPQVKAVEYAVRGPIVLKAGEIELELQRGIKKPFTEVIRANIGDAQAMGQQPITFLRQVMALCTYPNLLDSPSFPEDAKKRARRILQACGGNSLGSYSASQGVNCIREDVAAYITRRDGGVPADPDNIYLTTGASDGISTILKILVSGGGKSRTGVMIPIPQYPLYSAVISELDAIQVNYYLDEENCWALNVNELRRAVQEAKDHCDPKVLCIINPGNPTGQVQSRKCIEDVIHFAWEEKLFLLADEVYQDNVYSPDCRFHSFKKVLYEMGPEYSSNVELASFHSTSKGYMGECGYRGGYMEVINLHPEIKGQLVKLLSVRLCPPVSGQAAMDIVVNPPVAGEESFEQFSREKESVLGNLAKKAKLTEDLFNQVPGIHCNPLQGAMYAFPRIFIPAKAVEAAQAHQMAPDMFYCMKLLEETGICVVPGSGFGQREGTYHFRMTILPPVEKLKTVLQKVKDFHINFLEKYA
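Recombinant GPT2 (10ng/uL) with 250uM a-KG and 2mM L-alanine, 30 min at room temperature, in HEPES pH 7.5 buffer. Pyruvate detected by pyruvate oxidase/HRP/Amplex Red fluorescence after 30 min in the dark; AOA (50uM) as positive control.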
Numbers without * were called inactive; i = inactive; ? = inconclusive; . = no result given; ! = a repeat was not active; [ ] = dose if it differs, or a comment. Compounds with a hit are over-represented: about 10% of the library has one in this group of screens. Unless noted, calls follow the shape of the dose curve; as a rule, active = well fitted curve in the direction sought with a large enough effect; inconclusive = small, poorly fitted or top-dose-only effect, or another doubt; inactive = no such curve, though single readings can be large; an effect the other way counts as inactive or inconclusive. % is scaled to controls: 0 for no effect and ±100 for the full control effect; potency is read from the fitted curve at half-maximal effect.

SMILES	HEK293 tox	hNpr1 antagonist	FLuc inh	NIH3T3 tox	GPT2 inhibitor
O=C(Cn1nc2n(c1=O)CCCC2)Nc1ccc2c(c1)OCCO2	12.7%	-18.5%	20µM*	i	i
CCNc1ncnc2c1CN(C1CCNCC1)C(=O)CN2C	-15.1%	.	.	-11.2%	i
Cc1noc(-c2ccc(C(C)(C)C)cc2)c1C(=O)NCc1cc(F)cc(F)c1	?	2.3%	i	-23.4%	4.7%
COc1ccccc1-c1ccc(C(=O)N2CCC(NC(=O)Nc3ccccc3)CC2)cc1	39.8µM*	.	.	?	-10.7%
CC(=O)N(C1CCOCC1)C1CCN(C(=O)c2ccc(C)s2)CC1	-16.4%	.	.	-21.5%	-68.2%
O=C(NCCCc1ccccc1)C1CCCN(Cc2cccc(-c3ccsc3)c2)C1 (centres undefined)	39.8µM*	.	.	35.5µM*	.
O=C(NC1CCN(Cc2cccc(-c3ccc(F)c(F)c3)c2)CC1)c1ccccc1F	79.4µM*	.	.	?	-1.8%
Cc1ccc(C2(C(=O)N[C@@H]3COCC[C@@H]3OCc3ccccc3)CC2)cc1	44.7µM*	-9.9%	i	?	i
CC(C)Cn1c(CNC(=O)OC(C)(C)C)nc2cccnc21	?	4.8%[70.6 µM]	i	44.7µM*!	1.6%
O=C(O)c1cccc(-c2ncccn2)c1	4.6%[230 µM]	.	.	2.9%[174 µM]	-11.5%[88.5 µM]
Cc1nc(-c2ccc(F)cc2)n(Cc2nc(-c3ccccc3)oc2C)c(=O)c1CCO	-29.6%	-7.4%	i	-17.2%	-20.0%
COc1ccc(Cn2nc(-c3ccccc3)nc2C2CCC(=O)NC2)cc1 (centres undefined)	?	5.8%	35.5µM*	-15.3%	-8.1%
O=C(CCc1ccc(CC2CCN(C(=O)NCC3CCCO3)CC2)cc1)NCC1CC1 (centres undefined)	?	.	.	?	-9.6%
COCCNC(=O)C1(C)CCc2cnc(Nc3ccccc3)nc21 (centres undefined)	?	5.0%[70.6 µM]	i	79.4µM*	i
CC(O)CN1CCC(=O)N(CC(C)(C)C)Cc2cc3c(cc21)OCO3 (centres undefined)	-20.3%	.	.	?	.
O=C(NCc1ccccc1Cl)c1cn2cc(-c3ccccc3)sc2n1	-1.1%	.	.	-13.6%	-1.5%
COc1ccc(C2=NOC3(CCCN(CC4CCCCC4)C3)C2)cc1 (centres undefined)	?	.	.	?	i
O=C(c1ccc2c(c1)OCO2)N1CCC2(CC1)N(Cc1ccccc1)C(=O)CS2(=O)=O	1.5%	.	.	-20.5%	i
CC(=O)NC1(C)CN(Cc2ccc(-c3cccc(F)c3)s2)C1	?	-2.3%[70.6 µM]	?	?	i
COC(=O)N1CCn2c(nnc2-c2ccc(OC)cc2)C1	?	1.9%[70.6 µM]	i	-12.2%[138 µM]	i
Cc1cccc(CC(=O)N2CCCCCC2c2nnc(-c3ccccc3)o2)c1 (centres undefined)	79.4µM*	-1.9%	i	?	5.0%
N#Cc1cccc(NC(=O)c2cccc(CN3CCN(CCO)CC3)c2)c1	?	-17.6%	i	-6.6%	i
O[C@@H]1C[C@@H](c2nc(-c3ccc(F)cc3)no2)N(Cc2ccc(F)cc2)C1	100µM*	-5.4%[70.6 µM]	i	?	-1.8%[88.5 µM]
O=C(C1CCCC1)N1CC2(CCN(Cc3ccccn3)CC2)Cc2ccccc21	100µM*	.	.	?	i
CSc1ccc(C(=O)N2CC(=O)N(Cc3ccc(C)cc3)CC(O)C2)cc1 (centres undefined)	-21.2%	.	.	?	.
Cc1nnc(-c2cc(-c3ccsc3)ccn2)n1-c1ccccc1	?	-8.1%[70.6 µM]	i	?	i
COc1ncccc1-c1cc2c(ccn2CC2CCN(C)CC2)c(N2CCOCC2)n1	89.1µM*	-12.7%[70.6 µM]	i	44.7µM*	?
Cc1noc(C)c1-c1cc2c(cc(C)n2C)c(N2CCN(c3ccccn3)CC2)n1	63.1µM*	3.3%[70.6 µM]	i	44.7µM*	-11.5%[88.5 µM]
COc1ccc(CNC(=O)C2CCCN2C(=O)c2cccc(-c3cccnc3)c2)cc1 (centres undefined)	-30.6%	.	.	?	.
O=C(NC1CCN(c2cc(-c3ccc(Cl)cc3)[nH]n2)C1)c1ccc(Br)o1 (centres undefined)	35.5µM*	-27.5%	i	?	?
